Results on 40 compounds are retold here after PubChem BioAssay (NCATS).

Results filed as inconclusive are left out. Where a call stands in place of a potency, no number is given. The source made the active and inactive calls. Calls follow the shape of the dose curve; as a rule, active = well fitted inhibition curve with a large enough effect; inconclusive = small, poorly fitted or top-dose-only effect; inactive = no such curve, though single readings can be large or run the other way.
Potency is read from the fitted curve at half-maximal effect.

A short description of this assay: NS1 protein of Zika virus - qHTS assay to identify small molecule inhibitors in human HEK 293 cells (AID 1347053). Also: nearly all actives have a fitted effect of over 55% in size. The settings on record: HEK293 ZIKV MR766 infection, NS1 TR-FRET, 24 h; series mostly up to 46.1 µM. An excerpt: National Center for Advancing Translational Sciences [NCATS]
Johns Hopkins University School of Medicine
The non-structural 1 (NS1) protein of zika virus is known to associate with the viral replication complex. This cell-based TR-FRET ZIKV NS-1 assay measures the increased NS-1 protein in human HEK 293 cells after a 24-hour Zika virus infection by a TR-FRET assay readout. A decrease in the Time-resolved fluorescence energy transfer (TR-FRET) signal in this assay by small molecule treatment indicates an inhibitory effect of the small molecule on the expression of Zika virus NS1 correlating with Zika virus replication.
HEK 293 cells were cultured in EMEM (ATCC, Cat. # 30-2003) medium with 10% fetal bovine serum (GE healthcare Life Sciences, Cat. # SH30071.03), and 1% Pen/Strep (Gibco, Cat. # 15140-122). Cells were seeded in the assay plate and incubated at 37 C with 5% CO2 for 20 hours. Compounds were added to cells and incubated for one hour before addition of ZIKV MR766 strain solution to cells (MOI = 0.5). After an incubation at 37 C for 24 hours, the reagent mixture of TR-FRET ZIKV NS1 assay using two anti-ZIKV NS1 antibodies was added to assay plates. The TR-FRET signals in assay plates were measured using an Envision plate reader (PerkinElmer). Data were normalized by using the cell-containing wells without ZIKV as a negative control (0% NS-1) and wells containing ZIKV infected cells as a positive control (100% NS-1 level).
Background: In qHTS, concentration-response curves come from the screen itself.
For the compound `C[C@@H]1C[C@H]2[C@@H]3CCC4=CC(=O)C=C[C@]4(C)[C@@]3(F)[C@@H](O)C[C@]2(C)[C@@]1(O)C(=O)CO`, the Potency result was “inactive”.

As for `CCOc1ccccc1N=Nc1c(C)[nH]n(-c2nc(-c3ccccc3)cs2)c1=O`, the Potency result was “inactive”.

For `CC[C@H]1OC(=O)[C@H](C)[C@@H](O[C@H]2C[C@@](C)(OC)[C@@H](O)[C@H](C)O2)[C@H](C)[C@@H](O[C@@H]2O[C@H](C)C[C@H](N(C)C)[C@H]2O)[C@](C)(O)C[C@H](C)C(=NOCOCCOC)[C@H](C)[C@@H](O)[C@]1(C)O`, the Potency entry was “inactive”.

With `OC1CCC(Nc2ncc3nc(Nc4c(F)cc(F)cc4F)n([C@@H]4CCOC4)c3n2)CC1` (stereo not given in full), the Potency result was “inactive”.

With `Cn1c(=O)c(Oc2ccc(F)cc2F)cc2cnc(NC3CCOCC3)nc21`, the Potency entry was “inactive”.

For `C=C1[C@H](n2cnc3c(=O)[nH]c(N)nc32)C[C@H](O)[C@H]1CO`, the Potency entry was “inactive”.

For `CCOC(=O)N1c2ccc(C(F)(F)F)cc2[C@@H](N(Cc2cc(C(F)(F)F)cc(C(F)(F)F)c2)C(=O)OC)C[C@H]1CC`, the Potency result is “inactive”.

On to `CCN(CC)CCCCNc1nc2cc(Cl)c(Cl)cc2nc1-c1ccc(-c2cccs2)s1`, for which the Potency entry was “inactive”.

Turning to `O=S(=O)(O)c1ccc2cc(N=Nc3cc(S(=O)(=O)O)c4cccnc4c3O)ccc2c1`, the Potency result was “inactive”.

For the compound `O=C(Nc1cccc(Cl)c1)Nc1ncc(CCNc2ncnc3ccsc23)s1`, the Potency result is “inactive”.

As for `Nc1ccc(-c2ccc3ncc4ccc(=O)n(-c5cccc(C(F)(F)F)c5)c4c3c2)cn1`, the Potency was 41.8 nM (active).

As to `C[C@H]1O[C@@H](n2cc(F)c(=O)[nH]c2=O)[C@H](O)[C@H]1O`, the Potency entry is “inactive”.

For the compound `CN(C(Cc1ccc(OS(=O)(=O)c2cccc3cnccc23)cc1)C(=O)N1CCN(c2ccccc2)CC1)S(=O)(=O)c1cccc2cnccc12` (stereo not given), the Potency result was “inactive”.

In the case of `CCCCCCCCCCCCCCCC(=O)O[C@H]1[C@@H](O)[C@@H](O)[C@@H]([C@H](NC(=O)[C@@H]2C[C@@H](CCC)CN2C)[C@H](C)Cl)O[C@@H]1SC`, the Potency result was “inactive”.

Turning to `CCC[C@H](Nc1nc(-c2ccc(NC(=O)NCC)c(OC)c2)ncc1C)c1cccnc1`, the Potency was 9.3 nM (active).

As to `CN(C)CCCNC(=O)c1ccc(-c2cc(O)c3ncccc3c2)cc1`, the Potency entry is “inactive”.

Consider `CCCCn1c(=O)n(Cc2ccccc2F)c(=O)c2[nH]c(Cc3ccc(NC(C)=O)cc3)nc21`, for which the Potency result is “inactive”.

As to `CCC=CC[C@H]1C(=O)CC[C@@H]1CC(=O)OC`, the Potency entry is “inactive”.

For the compound `CC1=C(CC(=O)O)c2cc(F)ccc2C1=Cc1ccc(S(C)=O)cc1` (stereo not given), the Potency result was “inactive”.

`O=C(CO)N1CCC(c2[nH]nc(-c3ccc(Cl)cc3)c2-c2ccncn2)CC1`: the Potency entry is “inactive”.

For the compound `C[C@@H]1[C@H](O)[C@@H](C)C=CC=CC=CC=CC=CC=CC=C[C@H](O[C@@H]2O[C@H](C)[C@H](O)[C@H](N)[C@@H]2O)C[C@@H]2O[C@](O)(C[C@@H](O)C[C@@H](O)[C@H](O)CC[C@@H](O)C[C@@H](O)CC(=O)O[C@H]1C)C[C@H](O)[C@@H]2C(=O)O`, the Potency result is “inactive”.

Turning to `CO[C@H]1O[C@@H]2O[C@@]3(C)CC[C@@H]4[C@@H](C)CC[C@@H]([C@H]1C)[C@@]24OO3`, the Potency entry was “inactive”.

Consider `NC(=O)c1noc([C@H](CCCC2CCCCC2)CC(=O)NO)n1`, for which the Potency is 13200 nM (active).

Regarding `C[C@@]1(c2cc(-c3cncnc3)c(F)cc2F)CCSC(N)=N1`, the Potency entry was “inactive”.

Turning to `CNC(=O)c1c(-c2ccc(F)cc2)oc2cc(N(CCO)S(C)(=O)=O)c(C3CC3)cc12`, the Potency entry is “inactive”.

For `C[C@@]1(C(=O)Nc2ccc(F)nc2)CCCN1c1nc(Nc2cc(C3CC3)[nH]n2)c2cccn2n1`, the Potency result was “inactive”.

Turning to `N#CC(=C1Nc2ccccc2S1)c1ccnc(OCc2ccc(CN3CCOCC3)cc2)n1`, the Potency result was “inactive”.

On to `OC(c1cc(C(F)(F)F)nc2c(C(F)(F)F)cccc12)C1CCCCN1` (stereo not given), for which the Potency is 10500 nM (active).

As to `O=C1Nc2ccc(I)cc2C1=Cc1cc(Br)c(O)c(Br)c1`, the Potency result is “inactive”.

Regarding `CN(C)CC[C@H](CSc1ccccc1)Nc1ccc(S(=O)(=O)NC(=O)c2ccc(N3CCN(Cc4ccccc4-c4ccc(Cl)cc4)CC3)cc2)cc1[N+](=O)[O-]`, the Potency entry is “inactive”.

On to `COc1ccc(-c2cc(=O)c3c(O)cc(O[C@@H]4O[C@H](CO[C@@H]5O[C@@H](C)[C@H](O)[C@@H](O)[C@@H]5O)[C@@H](O)[C@H](O)[C@@H]4O)cc3o2)cc1O`, for which the Potency result is “inactive”.

As to `Cc1ccc2c(c1)C(=O)[C@]1(O)CCN(c3ccccc3)C1=N2`, the Potency result is “inactive”.

On to `COc1c(C)c2c(c(O)c1CC=C(C)CCC(=O)OCCN1CCOCC1)C(=O)OC2`, for which the Potency was 526 nM (active).

For `CC(C)=CCCC(C)=CCCC(C)=CCCC(C)=CCCC(C)=CCCC(C)=CCCC(C)=CCCC(C)=CCCC(C)=CCO`, the Potency result is “inactive”.

For the compound `CC(C)c1c(C(=O)Nc2ccccc2)c(-c2ccccc2)c(-c2ccc(F)cc2)n1CC[C@H](O)C[C@@H](O)CC(=O)O`, the Potency result was “inactive”.

On to `OC[C@H]1O[C@@H](OCCc2ccc(O)cc2)[C@H](O)[C@@H](O)[C@H]1O`, for which the Potency entry was “inactive”.

In the case of `COc1cc([C@@H]2c3cc4c(cc3[C@@H](O[C@@H]3O[C@@H]5CO[C@@H](C)O[C@@H]5[C@H](O)[C@@H]3O)[C@H]3COC(=O)[C@H]23)OCO4)cc(OC)c1O`, the Potency was 1180 nM (active).

Take `COc1nccc(-c2c(-c3ccc(F)cc3)ncn2C2CCNCC2)n1`: the Potency result is “inactive”.

In the case of `N[C@@H](CC(=O)N1CCn2c(nnc2C(F)(F)F)C1)Cc1cc(F)c(F)cc1F`, the Potency entry was “inactive”.

In the case of `C#C[C@]1(O)CC[C@H]2[C@H]3CCc4cc(OC)ccc4[C@H]3CC[C@@]21C`, the Potency result is “inactive”.
